In PubChem BioAssay (Tox21):
A number with no mark means an inactive call. Records with an inconclusive call do not appear. The source made the active and inactive calls. Calls come from the whole dose curve.

Target: Estrogen receptor (Homo sapiens) (UniProt P03372)
Test: qHTS assay to identify small molecule agonists of the estrogen receptor alpha (ER-alpha) signaling pathway in the presence of an antagonist (AID 1259383); note: top concentration of the series differs between compounds; nearly all actives have a fitted effect of over 15% in size
Settings: VM7Luc4E2 cells, ERE-luciferase, +ICI-182,780, 22 h; series mostly up to 42.5 µM; activation: at the top concentration
Procedure, shortened: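 Stably transfected VM7Luc4E2 reporter cells, kept 5 days in charcoal-stripped serum, received ICI-182,780 at 10.0nM final before compound addition. Following 22hr incubation at 37C and 5% CO2, luciferase signal was read by luminescence.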
% is set by controls: 0 for no effect and ±100 for the full control effect.

Sequence of Estrogen receptor (Homo sapiens) (P03372 whole entry, looked up): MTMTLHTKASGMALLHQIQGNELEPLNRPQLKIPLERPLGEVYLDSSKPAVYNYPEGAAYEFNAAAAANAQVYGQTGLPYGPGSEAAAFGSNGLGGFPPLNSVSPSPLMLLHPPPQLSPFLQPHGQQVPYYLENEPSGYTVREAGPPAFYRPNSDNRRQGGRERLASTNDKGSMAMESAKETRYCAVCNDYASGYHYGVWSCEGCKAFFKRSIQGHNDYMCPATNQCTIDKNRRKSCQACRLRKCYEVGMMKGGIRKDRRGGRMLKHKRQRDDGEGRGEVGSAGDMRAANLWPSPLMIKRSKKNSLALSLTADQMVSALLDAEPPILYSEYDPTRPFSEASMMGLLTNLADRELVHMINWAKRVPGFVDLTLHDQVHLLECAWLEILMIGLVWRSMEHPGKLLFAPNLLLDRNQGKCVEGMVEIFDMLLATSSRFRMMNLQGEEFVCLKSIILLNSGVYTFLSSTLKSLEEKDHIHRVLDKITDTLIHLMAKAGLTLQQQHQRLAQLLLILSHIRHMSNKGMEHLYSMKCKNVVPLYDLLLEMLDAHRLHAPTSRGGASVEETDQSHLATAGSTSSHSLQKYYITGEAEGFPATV

| SMILES | activation |
| --- | --- |
| COc1ccnc(CS(=O)c2nc3ccc(OC(F)F)cc3[nH]2)c1OC (configuration not stated) | 0.71% |
| O=C(O)c1ccc(S(=O)(=O)O)cc1C(=O)O | -3.94% [at 92.4 µM] |
| COS(=O)(=O)C(F)(F)F | -0.241% [at 92.4 µM] |
| OCCNCc1ccccc1 | -0.803% [at 92.4 µM] |
| CCOCC(O)COc1ccc(NC(=O)CC[S+](C)C)cc1 (configuration not stated) | -0.274% |
| CC(=O)c1cccc([N+](=O)[O-])c1 | -0.214% [at 92.4 µM] |
| CCCCC1=NC2(CCCC2)C(=O)N1Cc1ccc(-c2ccccc2-c2nn[nH]n2)cc1 | -1.28% |
| CCCCCCCN | 0.246% [at 92.4 µM] |
| CC(CC=O)c1ccccc1 (configuration not stated) | -0.908% [at 92.4 µM] |
| CCOC(=O)C(=O)CCc1ccccc1 | -0.418% |
| C[N+](C)(C)CCOC(=O)CCC(=O)OCC[N+](C)(C)C | 0.199% |
| CCCCCCCCO[C@@H]1O[C@H](CO)[C@@H](O)[C@H](O)[C@H]1O | 0.36% [at 92.4 µM] |
| c1cc(CCCc2ccncc2)ccn1 | 0.803% [at 92.4 µM] |
| CCOC(=O)Cc1cccc2ccccc12 | 0.678% [at 92.4 µM] |
| CCO[C@H](Cc1ccc(OCCc2ccc(OS(C)(=O)=O)cc2)cc1)C(=O)O | -0.698% |
| Cc1cc(C(=O)O)ccc1[N+](=O)[O-] | 0.827% [at 92.4 µM] |
| CCN(CC)CCNC(=O)c1cc(Br)c(N)cc1OC | -0.232% |
| OC[C@H]1O[C@@H](OCCc2ccc(O)cc2)[C@H](O)[C@@H](O)[C@@H]1O | -0.349% |

| SMILES | activation |
| --- | --- |
| C=C1[C@H]2CC[C@@H]3[C@H]2C(C)(C)CCC[C@]13C | -0.523% [at 92.4 µM] |
| C=CCOc1ccccc1OCC(O)CNC(C)C (configuration not stated) | -0.546% |
| CCOC(=O)c1cccnc1 | -0.584% |
| NCC(=O)O | -0.0148% [at 19 µM] |
| CN1Cc2cc(C(=O)N3CCC(C4CCNCC4)CC3)ccc2NC(CC(=O)O)C1=O (configuration not stated) | -0.463% |
| CCN(CC)CCOC(=O)C(c1ccccc1)C1CCCCC1 (configuration not stated) | -1.68% |
| O=C1C(O)=C(O)C(=O)C(O)=C1O | -1.12% |
| Cc1[nH]c(C)c(Cl)c(=O)c1Cl | 0.291% [at 19 µM] |
| O=C(O)CNCC(=O)O | -1.55% [at 8.39 µM] |
| O=C(CS)Nc1ccccc1 | 0.511% |
| NCC(=O)CCC(=O)O | -0.248% |
| Cc1ncc(CO)c(C=O)c1O | -1.34% |
| O=C1CCCCCCCCCCCC(=O)OCCO1 | -0.787% [at 92.4 µM] |
| CCOc1ccc(O)cc1 | 3.53% [at 92.4 µM] |
| NCCCN1CCOCC1 | -0.147% [at 92.4 µM] |
| CCCCCCCCCCCCCCCCOS(=O)(=O)O | -2.9% |
| NCc1ccccc1Sc1ccccc1CO | 1.31% |

Test system: not listed separately
Test: qHTS assay to identify small molecule agonists or antagonists of the thyroid stimulating hormone receptor (TSHR) signaling pathway - wild type cell line counter screen (AID 1259384)
Settings: HEK293 wild type, cAMP HTRF counter-screen; series mostly up to 92.4 µM; cAMP activity change: at the top concentration
Procedure, shortened: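 Counter screen in untransfected Hek293: compounds (15-point titration, triplicate) plus phosphodiesterase inhibitor Ro20-1724 added after 18 h plating; 30 min RT. Intracellular cAMP via competitive d2/cryptate immunoassay, 1 h incubation.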

| SMILES | cAMP activity change |
| --- | --- |
| COc1ccnc(CS(=O)c2nc3ccc(OC(F)F)cc3[nH]2)c1OC (configuration not stated) | -4.24% [at 42.5 µM, active compounds read high] |
| O=C(O)c1ccc(S(=O)(=O)O)cc1C(=O)O | -2.99% |
| COS(=O)(=O)C(F)(F)F | -1.15% |
| CCOCC(O)COc1ccc(NC(=O)CC[S+](C)C)cc1 (configuration not stated) | 2.8% [at 42.5 µM, active compounds read high] |
| CCCCCCCN | 2.86% |
| CC(CC=O)c1ccccc1 (configuration not stated) | 7.01% |
| C[N+](C)(C)CCOC(=O)CCC(=O)OCC[N+](C)(C)C | -10.4% [at 42.5 µM, active compounds read high] |
| CCCCCCCCO[C@@H]1O[C@H](CO)[C@@H](O)[C@H](O)[C@H]1O | -5.03% |
| c1cc(CCCc2ccncc2)ccn1 | 8.4% |
| CCOC(=O)Cc1cccc2ccccc12 | -4.31% |
| Cc1cc(C(=O)O)ccc1[N+](=O)[O-] | -3.32% |
| CCN(CC)CCNC(=O)c1cc(Br)c(N)cc1OC | 3.92% [at 42.5 µM, active compounds read high] |
| CCOC(=O)c1cccnc1 | -2.41% [at 42.5 µM, active compounds read high] |
| NCC(=O)O | -6.62% [at 18.9 µM, active compounds read high] |
| CN1Cc2cc(C(=O)N3CCC(C4CCNCC4)CC3)ccc2NC(CC(=O)O)C1=O (configuration not stated) | 4.71% [at 42.5 µM, active compounds read high] |
| CCN(CC)CCOC(=O)C(c1ccccc1)C1CCCCC1 (configuration not stated) | -2.17% [at 42.5 µM, active compounds read high] |
| O=C1C(O)=C(O)C(=O)C(O)=C1O | 1.08% [at 42.5 µM, active compounds read high] |
| Cc1[nH]c(C)c(Cl)c(=O)c1Cl | 6.03% [at 18.9 µM, active compounds read high] |
| O=C(O)CNCC(=O)O | 0.505% [at 8.39 µM, active compounds read high] |
| O=C(CS)Nc1ccccc1 | -1.76% [at 42.5 µM, active compounds read high] |
| NCC(=O)CCC(=O)O | 2.6% [at 42.5 µM, active compounds read high] |
| Cc1ncc(CO)c(C=O)c1O | -3.46% [at 42.5 µM, active compounds read high] |
| O=C1CCCCCCCCCCCC(=O)OCCO1 | 8.16% |
| CCOc1ccc(O)cc1 | 5.86% |
| NCCCN1CCOCC1 | 1.65% |
| CCCCCCCCCCCCCCCCOS(=O)(=O)O | 2.91% [at 42.5 µM, active compounds read high] |
| NCc1ccccc1Sc1ccccc1CO | 2.59% [at 42.5 µM, active compounds read high] |

Target: Thyrotropin receptor (Homo sapiens) (UniProt P16473)
Sequence (P16473 whole entry, looked up): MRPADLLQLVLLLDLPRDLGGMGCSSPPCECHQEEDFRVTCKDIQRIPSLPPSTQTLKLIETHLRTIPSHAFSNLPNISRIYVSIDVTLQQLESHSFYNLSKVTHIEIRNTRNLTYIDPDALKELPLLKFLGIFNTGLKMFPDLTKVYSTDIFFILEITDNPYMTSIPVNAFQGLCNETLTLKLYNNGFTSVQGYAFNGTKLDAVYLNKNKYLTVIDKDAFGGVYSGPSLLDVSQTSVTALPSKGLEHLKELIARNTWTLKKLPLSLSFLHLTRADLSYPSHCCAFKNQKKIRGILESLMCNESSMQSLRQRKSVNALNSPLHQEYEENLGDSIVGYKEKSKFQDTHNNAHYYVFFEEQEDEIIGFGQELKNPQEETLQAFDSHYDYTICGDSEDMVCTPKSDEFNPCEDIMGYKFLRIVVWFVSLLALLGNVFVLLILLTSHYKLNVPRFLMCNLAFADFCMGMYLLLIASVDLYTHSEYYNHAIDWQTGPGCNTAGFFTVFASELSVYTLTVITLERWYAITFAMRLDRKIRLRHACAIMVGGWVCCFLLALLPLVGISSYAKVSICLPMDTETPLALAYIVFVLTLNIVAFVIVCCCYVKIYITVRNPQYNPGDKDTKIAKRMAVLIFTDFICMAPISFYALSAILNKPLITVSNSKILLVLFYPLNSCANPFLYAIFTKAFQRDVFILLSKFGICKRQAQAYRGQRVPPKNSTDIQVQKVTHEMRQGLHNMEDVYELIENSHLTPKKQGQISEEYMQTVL
Test: qHTS assay to identify small molecule antagonists of the thyroid stimulating hormone receptor (TSHR) signaling pathway (AID 1259385); note: nearly all actives have a fitted effect of over 20% in size; note: potency is the fitted concentration of half-maximal effect
Settings: TSHR-HEK293 cAMP HTRF, TSH-stimulated antagonist mode; series mostly up to 92.4 µM; activity change, negative = inhibition: at the top concentration
Procedure, shortened: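 Antagonist mode: compound-treated TSHR-expressing HEK293 cells were stimulated with 1.5 ng/mL TSH (final) in presence of Ro20-1724 for 30 min at RT. HTRF cAMP detection after 1 h; each compound tested at 15 concentrations, triplicate.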

| SMILES | activity change, negative = inhibition | Potency |
| --- | --- | --- |
| COc1ccnc(CS(=O)c2nc3ccc(OC(F)F)cc3[nH]2)c1OC (configuration not stated) | 0.532% [at 42.5 µM] | – |
| O=C(O)c1ccc(S(=O)(=O)O)cc1C(=O)O | -0.217% | – |
| COS(=O)(=O)C(F)(F)F | -2.61% | – |
| CCOCC(O)COc1ccc(NC(=O)CC[S+](C)C)cc1 (configuration not stated) | -0.766% [at 42.5 µM] | – |
| CCCCCCCN | 2.96% | – |
| CC(CC=O)c1ccccc1 (configuration not stated) | 1.02% | – |
| C[N+](C)(C)CCOC(=O)CCC(=O)OCC[N+](C)(C)C | -0.193% [at 42.5 µM] | – |
| CCCCCCCCO[C@@H]1O[C@H](CO)[C@@H](O)[C@H](O)[C@H]1O | -0.944% | – |
| c1cc(CCCc2ccncc2)ccn1 | 0.347% | – |
| CCOC(=O)Cc1cccc2ccccc12 | -3.35% | – |
| Cc1cc(C(=O)O)ccc1[N+](=O)[O-] | -1.65% | – |
| CCN(CC)CCNC(=O)c1cc(Br)c(N)cc1OC | -0.0556% [at 42.5 µM] | – |
| CCOC(=O)c1cccnc1 | 0.373% [at 42.5 µM] | – |
| NCC(=O)O | 2.94% [at 19 µM] | – |
| CN1Cc2cc(C(=O)N3CCC(C4CCNCC4)CC3)ccc2NC(CC(=O)O)C1=O (configuration not stated) | 1.62% [at 42.5 µM] | – |
| CCN(CC)CCOC(=O)C(c1ccccc1)C1CCCCC1 (configuration not stated) | – | 26.6 µM (active) |
| O=C1C(O)=C(O)C(=O)C(O)=C1O | 2.4% [at 42.5 µM] | – |
| Cc1[nH]c(C)c(Cl)c(=O)c1Cl | 4.84% [at 19 µM] | – |
| O=C(O)CNCC(=O)O | -1.17% [at 8.39 µM] | – |
| O=C(CS)Nc1ccccc1 | 0.722% [at 42.5 µM] | – |
| NCC(=O)CCC(=O)O | 0.58% [at 42.5 µM] | – |
| Cc1ncc(CO)c(C=O)c1O | 1.05% [at 42.5 µM] | – |
| CCOc1ccc(O)cc1 | 7.18% | – |
| NCCCN1CCOCC1 | 0.952% | – |
| NCc1ccccc1Sc1ccccc1CO | 0.554% [at 42.5 µM] | – |
